# sEH act: increases human soluble epoxide hydrolase activity; P34913; purified human sEH enzymatic activity, activator screen; activation, % at 2 µM; 91,000 compounds, 0.04% hits; in the data active means activation above about 37%
# NFkB transloc pot: enhances IL-1B driven NFkB nuclear translocation; HUVEC IL-1B NFkB p65 nuclear translocation imaging; AID 819; 94,000 compounds, 0.3% hits; activation, % at 2 µM;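 active means activation above 40%, about the mean plus 3 SD, also judged a hit on visual image review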;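 further: percent activation is computed from the nuclear over cytoplasmic p65 intensity ratio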
# IL1B cytotox: HUVEC cytotoxicity counter-screen, IL-1B stimulated; HUVEC cell count loss, Hoechst imaging; cell count reduction, % at 2 µM; 94,000 compounds, 0.41% hits;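 active means cell count reduction more than 3 SD above the screen-wide mean, cut at about 70% in these data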;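 further: normalized per plate to untreated control cells as the no-loss baseline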
# sEH inhibitor: soluble epoxide hydrolase (human) inhibition | P34913 | recombinant human sEH enzymatic activity assay | inhibition, % at 2 µM | 91,000 compounds, 0.34% hits | AID 707; in the data active means inhibition above about 80%
# Cav32 inh: inhibitors of human Cav3.2 T-type calcium channel; O95180; Cav3.2-expressing cells, Fluo-4 calcium fluorescence FDSS; hits give low values; B-score at 10 µM; 100,000 compounds, 4% hits; AID 449739;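 active means single-dose well whose peak fluorescence ratio is a statistical outlier from its plate by either plate-standardised score or position-corrected B-score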
# Target sequence (O95180 whole entry, looked up): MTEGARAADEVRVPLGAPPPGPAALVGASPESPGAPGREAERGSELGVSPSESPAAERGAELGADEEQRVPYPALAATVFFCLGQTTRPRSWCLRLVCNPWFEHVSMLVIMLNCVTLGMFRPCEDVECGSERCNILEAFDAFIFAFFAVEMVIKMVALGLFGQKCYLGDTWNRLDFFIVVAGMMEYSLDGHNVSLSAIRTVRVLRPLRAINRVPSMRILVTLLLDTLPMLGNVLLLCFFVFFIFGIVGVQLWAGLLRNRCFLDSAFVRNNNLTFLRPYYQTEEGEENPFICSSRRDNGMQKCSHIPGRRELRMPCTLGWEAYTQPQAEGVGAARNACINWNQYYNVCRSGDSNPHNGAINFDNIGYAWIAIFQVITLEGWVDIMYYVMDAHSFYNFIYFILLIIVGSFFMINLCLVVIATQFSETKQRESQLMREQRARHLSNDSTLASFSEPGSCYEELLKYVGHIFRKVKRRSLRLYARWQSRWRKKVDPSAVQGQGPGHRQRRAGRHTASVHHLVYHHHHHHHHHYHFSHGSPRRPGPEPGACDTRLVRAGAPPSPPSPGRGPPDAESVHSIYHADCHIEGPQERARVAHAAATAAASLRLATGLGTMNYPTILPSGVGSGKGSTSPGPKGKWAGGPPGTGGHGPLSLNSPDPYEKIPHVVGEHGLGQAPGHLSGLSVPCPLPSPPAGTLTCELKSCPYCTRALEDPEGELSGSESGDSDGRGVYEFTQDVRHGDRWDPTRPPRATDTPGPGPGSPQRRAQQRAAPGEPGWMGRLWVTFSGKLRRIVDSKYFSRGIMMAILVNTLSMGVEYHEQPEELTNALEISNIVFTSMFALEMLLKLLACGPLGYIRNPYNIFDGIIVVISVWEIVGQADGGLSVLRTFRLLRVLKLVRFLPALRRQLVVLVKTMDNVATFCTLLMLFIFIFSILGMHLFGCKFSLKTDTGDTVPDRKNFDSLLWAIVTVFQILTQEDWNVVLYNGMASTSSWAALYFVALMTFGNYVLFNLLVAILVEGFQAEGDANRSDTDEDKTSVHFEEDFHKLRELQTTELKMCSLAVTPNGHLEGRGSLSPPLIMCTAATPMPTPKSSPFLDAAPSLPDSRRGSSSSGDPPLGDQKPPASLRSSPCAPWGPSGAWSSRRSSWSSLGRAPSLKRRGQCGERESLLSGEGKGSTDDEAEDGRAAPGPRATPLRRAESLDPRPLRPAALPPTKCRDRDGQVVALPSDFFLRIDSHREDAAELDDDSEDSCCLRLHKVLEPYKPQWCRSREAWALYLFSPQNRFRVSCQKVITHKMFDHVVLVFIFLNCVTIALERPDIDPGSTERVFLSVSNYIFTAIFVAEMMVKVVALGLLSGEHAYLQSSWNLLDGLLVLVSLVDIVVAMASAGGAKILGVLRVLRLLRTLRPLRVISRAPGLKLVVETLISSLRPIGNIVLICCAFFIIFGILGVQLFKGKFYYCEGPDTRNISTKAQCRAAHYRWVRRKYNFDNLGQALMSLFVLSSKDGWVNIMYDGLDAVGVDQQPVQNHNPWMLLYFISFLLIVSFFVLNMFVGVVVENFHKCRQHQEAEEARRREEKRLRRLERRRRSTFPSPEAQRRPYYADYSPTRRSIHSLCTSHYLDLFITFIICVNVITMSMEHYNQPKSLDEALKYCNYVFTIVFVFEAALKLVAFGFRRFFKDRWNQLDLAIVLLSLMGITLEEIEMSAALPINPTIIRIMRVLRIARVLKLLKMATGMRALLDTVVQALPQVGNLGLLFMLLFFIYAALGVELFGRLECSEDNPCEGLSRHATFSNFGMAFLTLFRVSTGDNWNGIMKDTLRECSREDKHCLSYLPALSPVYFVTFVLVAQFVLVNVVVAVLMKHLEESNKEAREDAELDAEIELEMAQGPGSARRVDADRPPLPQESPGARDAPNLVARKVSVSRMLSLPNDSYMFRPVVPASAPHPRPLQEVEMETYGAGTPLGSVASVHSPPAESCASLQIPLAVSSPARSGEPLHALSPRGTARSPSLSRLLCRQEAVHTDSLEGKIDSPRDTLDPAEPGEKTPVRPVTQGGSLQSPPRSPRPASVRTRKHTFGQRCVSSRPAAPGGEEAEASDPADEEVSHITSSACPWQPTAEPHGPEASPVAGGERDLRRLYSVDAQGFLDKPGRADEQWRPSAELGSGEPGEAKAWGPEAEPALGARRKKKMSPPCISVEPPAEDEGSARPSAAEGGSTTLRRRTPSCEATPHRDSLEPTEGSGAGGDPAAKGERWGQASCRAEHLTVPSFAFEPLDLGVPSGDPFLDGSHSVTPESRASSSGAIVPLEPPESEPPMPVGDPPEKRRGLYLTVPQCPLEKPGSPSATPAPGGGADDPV
# IL1B NFkB inh: blocks IL-1B driven NFkB nuclear translocation in HUVEC cells. HUVEC IL-1B NFkB p65 nuclear translocation imaging. inhibition, % at 2 µM. 94,000 compounds, 0.43% hits;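 active means inhibition above about 30% together with a positive call from visual inspection of the well image, limit read from the data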;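 further: nuclear over cytoplasmic p65 intensity ratio measured by imaging; 0% = IL-1B stimulated DMSO wells and 100% = unstimulated DMSO wells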
# The depositor's hits bear a star; . = no result given. Shown are actives, neighbours in structure and some others; about 4.6% of the full set was active somewhere.
SMILES,sEH act,NFkB transloc pot,IL1B cytotox,sEH inhibitor,Cav32 inh,IL1B NFkB inh
CCOc1ccccc1CNC(=O)c1cc2oc3ccccc3c2n1CC,-2,-13,29,2,-5*,4
O=C(c1ccco1)N1CCN(C(=O)c2ccc(COc3ccc(Cl)cc3Cl)o2)CC1,-4,.,.,5,-5.8*,.
Cc1cc(C)nc(SCC(=O)Nc2ccc(N3CCOCC3)cc2)n1,0,27,-22,-2,0.7,-27
CC(=O)Cc1nsc(NC(=O)c2cc(-c3cccc(C(F)(F)F)c3)oc2C)n1,-13,23,2,10,0.0035,-23
COc1ccc(S(=O)(=O)n2nc(OC(=O)c3c(-c4ccccc4Cl)noc3C)cc2N)cc1,12,-12,-11,-10,-5.4*,14
COc1ccc(S(=O)(=O)NCCSCc2ccco2)cc1Cl,4,20,-25,-2,-6*,-20
O=C(CCC1COc2ccccc2O1)NCC1COc2ccccc2O1 (centres undefined),-79,-22,16,79,-9.6*,22
COc1ccccc1NC(=O)C1=C(C)Nc2nc(-c3ccccc3)nn2C1c1ccccn1 (centres undefined),12,13,-24,-12,-7.6*,-7
Cc1ccc2cc(CN(Cc3ccco3)C(=O)NCc3ccccc3)c(=O)[nH]c2c1C,-53,-4,-57,54,-4.3*,4
CN(C)/C=N/c1cc(=O)[nH]c(=O)n1CC1CC1,.,.,.,.,0.26,.
CC(C)Cn1nc(NS(=O)(=O)c2ccccc2)c2cc3ccccc3nc21,-2,-3,-31,1,-0.059,2
COC(=O)c1c(NC(=O)CN2CCOCC2)sc2c1CCC(C)C2 (centres undefined),-6,17,-8,8,0.32,-17
O=C(Oc1ccccc1)c1cccc(COC(=O)c2cnccn2)c1,-1,30,87*,4,-1.5,-30
Cn1ccnc1SCCC#N,-7,-14,-12,6,0.16,14
Cc1onc(-c2ccccc2Cl)c1C(=O)Nc1ccccc1N1CCOCC1,2,11,6,-2,-3.2,-11
CCOc1ccc2nc(SCC(=O)Nc3ncccn3)[nH]c2c1,9,11,-28,-11,.,-11
Nc1nc2n(n1)C(c1cccc(Br)c1)CC(c1ccccc1)N2 (centres undefined),-1,16,16,1,1.5,-16
Cc1ccccc1-c1ccc(C(=O)Nc2cccc(F)c2)o1,.,.,.,.,-2.1,.
CCc1cc2ccc(C)cc2nc1SCC(=O)N1CCN(C(=O)c2ccco2)CC1,-4,1,-17,7,-5.1*,-1
Cc1cc2c(c(=O)n1Cc1cccnc1)C(Cc1ccccc1)C(C#N)=C(N)O2 (centres undefined),9,-1,29,-10,1.8,1
Cc1[nH]nc2c1C1(CCN(C(=O)c3ccccc3)CC1)C(C#N)=C(N)O2,4,24,-6,-2,0.83,-24
O=C(c1ccc2c(=O)n3c(nc2c1)CCCCC3)N1CCN(C(c2ccccc2)c2ccccc2)CC1,-10,1,3,11,-4.8*,-1
O=C(c1ccco1)N1CCN(C(=O)c2ccccc2Oc2ccccc2)CC1,-3,-12,46,5,-5*,12
Nc1nc(CN2CCCCC2)cs1,.,.,.,.,0.3,.
Cc1cc(C)c(S(=O)(=O)N(CC(=O)N2CCOCC2)C2CCCCC2)c(C)c1,4,-7,75*,0,-0.083,7
SMILES,sEH act,NFkB transloc pot,IL1B cytotox,sEH inhibitor,Cav32 inh,IL1B NFkB inh
CN(C)c1ccc(C=C2C(=O)OC(C)(C(C)(C)C)OC2=O)cc1 (centres undefined),-2,-1,-2,2,0.4,0
O=C(c1ccc2c(c1)N(Cc1ccccc1)C(=O)c1ccccc1S2)N1CCCC1,-11,2,-10,11,-2.5,-2
CCCN(CC(=O)Nc1c(C)cccc1CC)C(=O)SCC,8,24,6,-4,-0.92,-24
O=C(C1CCCCC1)N1CCN(C(=O)C2CCCCC2)CC1,-8,-4,-9,5,0.48,4
O=C(Nc1ccccc1N1CCN(C(=O)c2ccc(Cl)cc2)CC1)c1cc2ccccc2o1,-5,16,-2,7,-3.1*,-16
CC(=O)N1CCc2cc(S(=O)(=O)CCC(=O)N3CCN(C(=O)c4ccco4)CC3)ccc21,-6,6,86*,5,-0.22,-6
COc1ccc(OC)c(/C(O)=C/C(=O)C(=O)Nc2cc(C)cc(C)c2)c1,3,.,.,-6,-9.1*,.
Cc1ccc(NC(=O)N(Cc2ccco2)C(C)c2ccco2)cc1C (centres undefined),6,6,2,-6,-4.6*,-6
Cn1nc(-c2ccc(OCC(=O)NCC3CCCO3)cc2)c2ccccc2c1=O (centres undefined),5,28,-13,-6,0.46,-28
Cc1cccc(C)c1N1CCc2cn[nH]c21,-5,-8,-11,8,0.69,8
Cc1ccc(S(=O)(=O)N2CCOCC2)cc1C(=O)N1c2ccccc2Sc2ccccc21,-8,-8,-18,9,-4.2*,8
O=C(CN(CCc1ccccc1)C(=O)Cn1nnc(-c2cccs2)n1)NCc1ccco1,-44,-2,19,43,-0.51,2
COc1ccc(NC(=O)[C@@H]2CC=C[C@@H]3CCN(C4CCCCC4)C(=O)[C@@H]32)cc1,.,.,.,.,0.14,.
CCCNC(=O)c1ccc2c(c1)C1C3CCC(C3)C1C(c1ccccc1)N2 (centres undefined),-45,25,-8,46,-5*,-25
Cc1ccc(C)c(NC(=S)NCc2ccc3c(c2)OCO3)c1,-2,-4,-18,5,-1.2,4
CCc1ccc(NC(=O)CSc2nnc(Cc3cccn3C)n2-c2ccc(OC)cc2)cc1,-10,2,-3,10,-5.4*,-2
COc1ccc(C(=O)Nc2oc(-c3ccccc3)c(-c3ccccc3)c2C#N)cc1,-1,1,-5,4,-7*,-1
c1ccc(CN2CCN(C(c3ccccc3)c3nnnn3Cc3ccccc3)CC2)cc1 (centres undefined),13,5,-5,-14,-0.29,-5
COc1ccc(/C=N\NC(=O)CCN2CCN(c3ccccc3)CC2)cc1OC,-2,10,-55,4,0.55,-10
CCc1ccc2nc(N3C(=O)C(O)=C(C(=O)c4ccco4)C3c3cccs3)sc2c1 (centres undefined),0,6,-14,3,-4.3*,-6
O=C(CSCc1nc2ccccc2[nH]1)N1CCN(c2cccc(Cl)c2)CC1,-7,8,-13,9,-3.5*,-8
CCn1cc(C(=O)NCc2ccc3c(c2)OCO3)c(=O)c2cc(F)c(N3CCN(C)CC3)cc21,-2,25,8,0,1.6,-25
O=C1c2ccccc2C(Nc2ccc3c(c2)OCCO3)N1Cc1ccccc1 (centres undefined),2,1,-21,3,-6.2*,-1
Cc1nc(-c2ccc(S(=O)(=O)N3CCCCCC3)cc2)cs1,-2,9,-3,2,0.39,-9
Cn1c(C(=O)N2CCN(C(=O)c3ccco3)CC2)cc2c(=O)n(C)c3ccccc3c21,.,-15,13,.,1.2,15
CC(c1ccccc1)C1C(C#N)=C(N)SC(N)=C1C#N (centres undefined),-12,20,4,13,-5*,-20
COc1ccc(OCC(=O)c2c(O)c3ccccc3oc2=O)cc1,12,-13,94*,-12,-2.4,13
Cc1csc(NC(=O)CSc2nnc(Cc3cccn3C)n2CCc2ccccc2)n1,.,.,.,.,-8.4*,.
